# USP17 inh = inhibitors of human USP17 deubiquitinase. A8MUK1. purified USP17, Ub-rhodamine cleavage fluorescence, 3 h. inhibition, % at 50 µM. 47,000 compounds, 6.5% hits. AID 1645855
# USP8 block = inhibitors of human USP8 deubiquitinase | 47,000 compounds, 4.2% hits | purified USP8, Ub-rhodamine cleavage fluorescence, 30 min | inhibition, % at 20 µM | P40818
# USP30 inh = human USP30 deubiquitinase inhibition | inhibition, % at 25 µM | 47,000 compounds, 5.3% hits | purified USP30, Ub-rhodamine cleavage fluorescence
# Target sequence (Q70CQ3 whole entry, looked up): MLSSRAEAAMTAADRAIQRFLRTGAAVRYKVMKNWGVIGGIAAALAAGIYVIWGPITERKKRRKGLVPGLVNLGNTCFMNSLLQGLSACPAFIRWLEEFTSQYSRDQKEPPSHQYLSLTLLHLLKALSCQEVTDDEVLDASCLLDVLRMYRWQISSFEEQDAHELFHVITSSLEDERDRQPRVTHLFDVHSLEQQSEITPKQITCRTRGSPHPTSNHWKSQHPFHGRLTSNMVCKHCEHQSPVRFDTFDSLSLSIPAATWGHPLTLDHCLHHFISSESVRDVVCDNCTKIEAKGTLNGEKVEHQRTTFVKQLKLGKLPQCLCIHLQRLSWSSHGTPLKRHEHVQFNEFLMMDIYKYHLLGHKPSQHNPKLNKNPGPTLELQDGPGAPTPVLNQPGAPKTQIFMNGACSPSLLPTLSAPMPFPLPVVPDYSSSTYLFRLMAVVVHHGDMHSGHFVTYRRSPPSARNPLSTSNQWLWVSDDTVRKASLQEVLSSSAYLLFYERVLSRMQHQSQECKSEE
# USP7 block = human USP7 deubiquitinase inhibition | purified USP7, Ub-rhodamine cleavage fluorescence | inhibition, % at 20 µM | 47,000 compounds, 0.3% hits | AID 1645854
# UCHL1 block = human UCHL1 deubiquitinase inhibition | P09936 | purified UCHL1, Ub-rhodamine cleavage fluorescence | inhibition, % at 20 µM | 47,000 compounds, 0.2% hits | AID 1645859
# USP10 block = blocks human USP10 ubiquitin-rhodamine cleavage. inhibition, % at 20 µM. Q14694. purified USP10, Ub-rhodamine fluorescence, 60 min. AID 1645856. 47,000 compounds, 1.1% hits
# Numbers stand for hits; . = inactive; / = no result given. Most compounds without a hit are left out; they make up all but 12% or so of the library. Cut-off read from the data, not from the text of the source: active = inhibition above about 30%; inactive = the rest.
SMILES,USP17 inh,USP8 block,USP30 inh,USP7 block,UCHL1 block,USP10 block
O=C(c1ccc2onc(-c3csc(-c4cccnc4)n3)c2c1)N1CCOCC1,.,.,.,.,.,.
Cc1ccccc1Cn1ccc2ccn(Cc3cccnc3)c2c1=O,.,.,30,.,.,.
Cc1ccc(N(C(=O)CCCC(=O)Nc2ccccn2)C(C(=O)NC2CCCC2)c2ccc(F)cc2)cc1C (centres undefined),37,.,38,.,.,.
CCOC(=O)C(NC(C)=O)(N1CCN(c2cc3c(cc2F)c(=O)c(C(=O)O)cn3C2CC2)CC1)C(F)(F)F (centres undefined),.,.,.,.,.,.
Cc1nc(-c2ccc3c(c2)CCN3C(=O)Cc2cccc(F)c2)no1,.,.,.,.,.,.
Cc1cc2c(cc1C)NC(CC(=O)Nc1ccc(O)cc1)C(=O)N2 (centres undefined),64,81,.,.,.,.
CCC(C)NCc1c(C(=O)O)n(Cc2ccccc2)c2ccccc12 (centres undefined),.,.,.,.,.,.
Cc1cccc(Nc2nnc(Cc3ccccc3)c(=O)[nH]2)c1,.,59,.,.,.,.
O=C(NCc1ccccc1Cl)c1ccc(-c2nnc(-c3ccccc3)o2)cc1,62.3,.,35.9,.,.,.
O=C1c2ccccc2NC2(C(=O)Nc3ccc(Br)cc32)N1c1ccccc1 (centres undefined),.,33,.,.,.,.
O=C1Nc2ccccc2C2(CCN(S(=O)(=O)c3ccccn3)CC2)O1,.,.,.,.,.,.
c1ccc2c(-c3nnc(C4CC4)o3)nnc(NCCCN3CCCC3)c2c1,40.3,.,.,.,.,.
CCOC(=O)C(C)Sc1nnc(CNC(=O)C23CC4CC(CC(C4)C2)C3)n1C1CCCCC1 (centres undefined),.,.,.,.,.,.
Cc1ccc(/C=C/C(=O)Nc2ccc3nc(N4CCN(c5ncccn5)CC4)cc(C)c3c2)cc1,.,.,.,.,.,.
Cc1ccc2cc(NC(=O)c3ccco3)ccc2n1,.,.,.,.,.,.
Cc1ccsc1CNC(=O)Nc1ccc(C(F)(F)F)cc1,43.2,.,.,.,.,.
CNc1nccnc1C1CN(C(=O)c2ccc3c(c2)CCCC3)CCO1 (centres undefined),.,.,.,.,.,.
COc1cc(CO)cc2c1C(=O)c1c(O)cc(O)cc1C2=O,.,.,.,.,.,.
Cc1ccc(S(=O)(=O)N2CCC3(CC2)OC(=O)Nc2ccccc23)cc1,.,35,.,.,.,.
CCc1ccc(-c2[nH]ncc2CN2CCCC2c2cc(C)on2)cc1 (centres undefined),.,.,.,.,.,.
Cc1ccccc1C(=O)Nc1ccc(NC(=O)CN2CCOCC2)cc1,.,.,.,.,.,.
O=C(NCc1ccc(F)cc1)c1ccc(N2CCCC2)nn1,33,.,.,.,.,.
Cc1ccc(C)c(Nc2nc3c(S(=O)(=O)c4ccccc4)nnn3c3ccccc23)c1,.,39.2,.,.,.,.
c1ccc2cc(Sc3ncnc4c3oc3ccccc34)ccc2c1,.,.,.,.,.,.
O=C(Cn1c(=O)[nH]c2c(-c3ccccc3)c[nH]c2c1=O)NCc1ccc(Cl)cc1,.,32.1,.,.,.,.
SMILES,USP17 inh,USP8 block,USP30 inh,USP7 block,UCHL1 block,USP10 block
COc1cc(-c2nc3sc4c(c3c(=O)[nH]2)CCCC4)cc(OC)c1O,.,.,.,.,.,.
CC(=O)Nc1cc(-c2cccc(CO)c2)cn2c(-c3ccc(S(C)(=O)=O)cc3)cnc12,.,.,.,.,.,.
CCCC(=O)c1c[nH]c(C(=O)NCc2ccc(F)cc2)c1,68.9,.,.,.,.,.
Cc1ccc(COc2cc(C(=O)NCC3CCCO3)c3ccccc3n2)cc1 (centres undefined),.,.,46,.,.,.
COc1ccccc1NCC(=O)N1c2ccccc2NC(=O)C1(C)C,.,34,.,.,.,.
CC(C)=CCOc1ccc(C[C@H]2NC(=O)[C@@H](C)NC(=O)[C@@H](Cc3ccc(O)cc3)NC(=O)CNC(=O)[C@H](C)NC(=O)[C@H](Cc3ccccc3)OC2=O)cc1,.,.,.,.,.,.
CC1Cc2ccccc2N1S(=O)(=O)c1cccc(C(=O)Nc2ccc(Oc3ccccc3)cc2)c1 (centres undefined),.,.,.,.,.,.
Cc1cccnc1-n1c(C)c(C)c2c1ncn1nc(-c3ccco3)nc21,39.9,.,.,.,.,.
CCc1ccc(S(=O)(=O)N2CC(c3nc(-c4ccc[nH]c4=O)no3)C2)s1,.,.,.,.,.,.
Cc1ccc(S(=O)(=O)Nc2ccccc2C(=O)Nc2nc3ccc(Br)cc3s2)cc1,97,95,75,89,53,93
COc1ccc(N(C(=O)CCCC(=O)Nc2ccccn2)C(C(=O)NC2CCCCC2)c2ccc(Cl)cc2)c(OC)c1 (centres undefined),.,.,.,.,.,.
O=C(Cn1c(=O)[nH]c2c(-c3ccccc3F)c[nH]c2c1=O)NC1CCCCC1,.,34.5,.,.,.,.
O=C1c2c(O)cc(O)cc2OC(c2ccc(O)c(O)c2)C1O (centres undefined),65,.,60,.,.,.
CCOc1ccc(-c2nc3c(cnn3-c3ccccc3)c(=O)[nH]2)cc1,37,.,.,.,.,.
CCc1ccc(C(=O)N2CCC(c3nc4ccncc4n3C)C2)cc1 (centres undefined),.,.,.,.,.,.
O=C(OCC(=O)N1CCC(Cc2ccccc2)CC1)c1ccc2c(c1)S(=O)(=O)N=C1CCCCCN12,.,.,48.6,.,.,.
CCC1=NCC(=O)Nc2ccc(Cl)cc21,.,.,.,.,.,.
COc1ccc(NC(=O)COc2ccccc2-c2nnc(-c3ccccc3)o2)cc1,35,.,33,.,.,.
CCOc1ccc(NC(=O)COc2ccccc2C)c2cccnc12,.,.,.,.,.,.
COc1ccc(-c2ccccc2)cc1[C@H]1C[C@@H](NC(C)=O)CC2(CCOCC2)O1,.,.,.,.,.,.
O=C(Nc1ccc(F)cc1)C(c1ccccc1)N(Cc1ccc2c(c1)OCO2)C(=O)c1cnccn1 (centres undefined),.,.,.,.,.,.
COC(=O)c1ccc2c(=O)n(CCCCCC(=O)N3CCN(c4ccccn4)CC3)c(=O)[nH]c2c1,.,.,.,.,.,.
CN(Cc1ccccc1)C(=O)Cn1c(=O)[nH]c2c(-c3ccccc3)c[nH]c2c1=O,.,46.0,.,.,.,.
CCOc1ccc(CCNC(=O)CCC(=O)Nc2ccc3nc(N4CCN(C)CC4)cc(C)c3c2)cc1OCC,.,.,54.3,.,.,.
O=C(NC1CCCCC1)C(c1ccc(O)cc1)N(Cc1ccccc1)C(=O)c1ccc2c(c1)OCCO2 (centres undefined),.,.,.,.,.,.
COc1ccc(NS(=O)(=O)c2cccc(NC(=O)CCC(=O)c3ccc(Cl)cc3)c2)cc1,.,.,.,.,.,.

# Screens (PubChem)
